Growth data for 40 compounds are collected here from PubChem BioAssay (NCI).

SMILES strings stand for the structures. This is part of a sample that, as a whole, favours compounds with a hit. Of some 83,000 tested, about 20% had one in any assay.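 Single-concentration screen, 48 h exposure, 96-well plates. Endpoint: percent growth. Below 10 = active.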 A number with no mark means an inactive call. Active and inactive are the calls of the source.

In this test the test system is HL-60(TB) leukemia. The test can be described thus: NCI-60 one-dose screen, 48 h (100 = growth as untreated, 0 = no growth, -100 = all killed). The note with it: 10 µM unless noted.
As to `COc1ccc2sc3c(NCCCN)nc4ccccc4c3c(=O)c2c1`, the growth was 2.17% (active).

With `C=CCO[C@H]1CO[C@H]2[C@@H]1OC[C@@H]2Oc1ccc(Nc2ccnc(Nc3ccc(O[C@H]4CO[C@H]5[C@@H]4OC[C@@H]5OCC=C)c(Cl)c3)n2)cc1Cl`, the growth is -51.4% (active).

Take `NC(N)=N/N=C\c1cccc(OCc2ccccc2)c1`: the growth was 55.5%.

Regarding `COc1ccc(/C=C2\COc3ccc(O)cc3C2=O)c(OC)c1`, the growth is 11.2%.

As for `O=c1c(CNc2ccc(S(=O)(=O)Nc3ncccn3)cc2)coc2ccccc12`, the growth was 93.2%.

In the case of `COC(=O)c1ccc(NC(N)=NCCC(C)(C)c2ccc(C(F)(F)F)cc2)nc1`, the growth is -41.4% (active).

For `Cc1ccccc1CCO`, the growth is 100%.

Consider `CNC(=O)c1cccnc1`, for which the growth was 99.5%.

On to `S=C(SSC(=S)N1CCOCC1)N1CCOCC1`, for which the growth was 98%.

For the compound `COc1cc(C)c2c(=O)c3c(oc2c1)C(=O)c1c(O)c(OC)cc(O)c1C3=O`, the growth is -45.4% (active).

On to `CC1(C)N=C(N)N=C(N)N1c1ccc(OCC(=O)Nc2ccccc2)c(Cl)c1`, for which the growth was 13.8%.

In the case of `CC(=O)N1N=C(c2ccc(Cl)cc2)CC1c1c(C)nn(-c2ccccc2)c1N(C)Cc1ccccc1` (stereo not given), the growth was 82.4%.

In the case of `CC1=C/C(=C(\c2cc(C)c(O)c(C(=O)O)c2)c2c(Cl)cccc2Cl)C=C(C(=O)O)C1=O`, the growth is 106%.

On to `COc1cc(/C=C2\C(=O)N(CCCOc3cc(O)c4c(=O)cc(-c5ccccc5)oc4c3)c3ccccc32)cc(OC)c1O`, for which the growth is 47.2%.

With `COc1cc(NCC(=O)Nc2cc(Nc3cccc(C(F)(F)F)c3)ncn2)c(Cl)c(OC)c1Cl`, the growth was 79.2%.

Regarding `CCNCCNc1cc(C2CCCCC2)c(C#N)c2nc3ccccc3n12`, the growth was -62.4% (active).

With `O=C(c1ccccc1)c1ccc(N2C(=O)C3C4c5ccccc5C(/C=C/C(=O)c5ccccn5)(c5ccccc54)C3C2=O)cc1` (stereo not given), the growth was 30%.

On to `O=S(Cc1ccccc1)/C(=C/NC(=S)Nc1ccccc1)c1ccccc1` (stereo not given), for which the growth is 106%.

On to `COc1ccc(OC)c(Cn2cc3c(c2-c2ccccc2)CCc2cnoc2-3)c1`, for which the growth is 32.2%.

As to `Cc1nn(-c2ccccc2)c(N2CCCCC2)c1/C=N/NC(=O)Cn1c(=O)sc2ccccc21`, the growth was 69.9%.

Consider `Cc1ccc(NC(=O)c2sc3nc4c(cc3c2N)C(=O)CCC4)cc1C`, for which the growth is -10.6% (active).

Turning to `CN1CCCC1=Nc1ccccc1`, the growth was 93.3%.

With `CCCCCOC(=O)Nc1nc(=O)n(C2O[C@H](C)[C@@H](O)[C@H]2O)cc1F` (stereo not given in full), the growth is 92.8%.

`CC(C)(C)n1cc(-c2ccnc(NCCNS(=O)(=O)c3ccc(F)cc3)c2)c(-c2cccc(O)c2)n1`: the growth is 46.6%.

For `Cc1cc(C)c([I+]c2c(C)cc(C)cc2C)c(C)c1`, the growth is -64.3% (active).

In the case of `C=C(C)[C@@H]1CC[C@]2(C(=O)N3CCN(C)CC3)CC[C@]3(C)[C@H](CC[C@@H]4[C@@]5(C)CC(CCCNC(C)=O)(CCCNC(C)=O)[C@H](OC(C)=O)C(C)(C)[C@@H]5CC[C@]43C)[C@@H]12`, the growth is 94%.

In the case of `CC1=C[C@H]2c3c(c(O)c(O)c4oc5ccccc5c(=O)c34)[C@H](c3cc(O)c(O)c4oc5ccccc5c(=O)c34)[C@H]2C(C)(C)C1`, the growth is -23% (active).

Consider `Cc1nc(-c2ccccc2)cc2c(O)c(C(=O)N/N=C/c3ccc(N(C)C)cc3)[nH]c(=O)c12`, for which the growth was 116%.

Consider `CCN(CC)CCNCC(O)Cc1ccc(OC)cc1` (stereo not given), for which the growth was 59.1%.

As for `Cn1cc(/C=C2/C(=O)Nc3ccccc32)c2ccccc21`, the growth was 85.8%.

Take `COc1ccc(-c2cc(C(=O)Nc3ccc(Br)cc3)nc3[nH]c(=O)sc23)cc1`: the growth was 25.5%.

For `C[C@@H]1CN(Cc2ccc(/C=C/c3n[nH]c4ccc5nc(-c6cn[nH]c6C(F)(F)F)c6c(c5c34)CCCC6)cc2)C[C@H](C)O1`, the growth was 46.7%.

In the case of `O=C1NC(=O)[C@@H](c2cn3c4c(cccc24)CCC3)[C@@H]1c1c[nH]c2ccccc12`, the growth was -21% (active).

Turning to `COC(=O)[C@]12CC[C@@H](C)[C@H](C)[C@@H]1C1=CC[C@@H]3[C@@]4(C)C(C=O)=C[C@@](C)(COC(=O)c5ccco5)C4=CC[C@@]3(C)[C@]1(C)CC2`, the growth is -9.45% (active).

For the compound `CC(=O)c1ccc2c(c1)CCN2`, the growth was 106%.

Consider `COc1ccc(-c2[nH][nH]c(=O)c2-c2nc3ccccc3s2)cc1`, for which the growth was 99.5%.

For the compound `Nc1c(C(=O)Nc2ccccc2Cl)sc2nc3c(cc12)C(=O)CCC3`, the growth was 67.1%.

`Nn1c(-c2ccc(Cl)cc2)nc2c(-c3ccc(Cl)cc3)nc3ccc(Cl)cc3c2c1=O`: the growth was 43.4%.

Turning to `CO[C@H]1/C=C/O[C@@]2(C)Oc3c(C)c(O)c4c(O)c(c5c(nc6cc(C)ccn65)c4c3C2=O)NC(=O)/C(C)=C\C=C\[C@H](C)[C@H](O)[C@@H](C)C(O)[C@@H](C)[C@H](OC(C)=O)[C@@H]1C` (stereo not given in full), the growth is 102%.

For `Cc1ccc(O)c(C(=O)c2ccccc2Cl)c1`, the growth is 112%.
